Results as given in PubChem BioAssay (NCATS).
Results filed as inconclusive are left out. Activity calls are given as the source filed them. The call rests on the fitted dose curve; in most records, active means well fitted inhibition curve with a large enough effect; inconclusive means small, poorly fitted or top-dose-only effect; inactive means flat fitted curve, though single readings scatter.

biological target: Calcium and integrin-binding protein 1 (Homo sapiens) (UniProt Q99828); assay: Primary qHTS for Identification of Calcium Integrin Binding Protein 1 (CIB1) Competitor (AID 1508620); conditions: CIB1-GST / FITC-alphaIIb peptide fluorescence polarization; series mostly up to 114 µM; activity change, negative = inhibition: at the top concentration;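 further: GST tagged CIB1 binding a fluorescein labelled alphaIIb integrin peptide tracer; top concentration of the series differs between compounds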
Method in brief: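 CIB1-GST (1 uM final) and compound incubated 15 min at room temperature before adding FITC-alphaIIb peptide tracer (100 nM final). Competition for binding read by fluorescence polarization (ex 480, em 540) after another 15 min at room temperature.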
On the % scale 0 is the no-effect control and ±100 the full control effect.

Chain of Calcium and integrin-binding protein 1 (Homo sapiens) (Q99828 whole entry, looked up): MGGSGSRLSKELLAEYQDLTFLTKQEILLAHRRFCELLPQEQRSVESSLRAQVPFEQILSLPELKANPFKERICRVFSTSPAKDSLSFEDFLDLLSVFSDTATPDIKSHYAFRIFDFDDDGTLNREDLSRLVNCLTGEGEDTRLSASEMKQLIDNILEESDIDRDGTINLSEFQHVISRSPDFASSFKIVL

SMILES | activity change, negative = inhibition
COc1cc(OC)c(NC(=O)c2ccc(Cc3cc4c(cc3C)C(C)(C)CCC4(C)C)o2)c(OC)c1 | 2.59% (inactive)
Cc1cc(-c2ncc(-c3cccnc3)cc2/C=C/c2ccccc2)cnc1-c1cccnc1 | -0.212% (inactive)
O=C(NO)c1ccc(CC(=O)N(CCO)c2ccccc2)cc1 | 3.05% (inactive)
COC1CC/C=C(\C)C(=O)Nc2cc(O)cc(c2)CC(C)CC(OC)C(O)C(C)/C=C(\C)C1OC(N)=O (stereo not drawn) | -0.733% [at 57.7 µM] (inactive)
Nc1nc(NC2CC2)cc(-c2cccc(Cl)c2Cl)n1 | -10.3% (inactive)
COc1cc2c(c(OC)c1CC=C(C)C)C[C@H](c1ccc(O)c(CC=C(C)C)c1O)CO2 | 5.63% [at 57.7 µM] (inactive)
O=C(Nc1ccccc1)N1CCN(c2nc(-c3ccccc3)ns2)CC1 | 1.87% (inactive)
C=C1C(=O)O[C@@H]2C[C@@]3(C)C[C@@H](O)C[C@H](C)C3=C[C@H]12 | -0.0677% (inactive)
CC(C)CCNC(=O)[C@H](CC(C)C)NC(=O)[C@H]1O[C@@H]1C(=O)O | -2.11% (inactive)
CC(C)S(=O)(=O)NC[C@@H]1CC(c2ccc(N3CCCC3)c(F)c2)=NO1 | 1.98% (inactive)
C=CC(C)(C)c1[nH]c2ccccc2c1C[C@@H]1NC(=O)[C@H](C)NC1=O | -8.09% [at 57.7 µM] (inactive)
C=C1/C(=C/C=C2\CCC[C@]3(C)[C@@H]([C@H](C)/C=C/[C@@H](C)C(C)C)CC[C@@H]23)C[C@@H](O)C[C@@H]1O | 4.66% (inactive)
CN1c2c(nc(N)[nH]c2=O)NC[C@@H]1CNc1ccc(C(=O)N[C@@H](CCC(=O)O)C(=O)O)cc1 | -7.78% (inactive)
COc1cccc(-c2cc(F)ccc2C2Cc3nc(N)nc(C)c3C(=O)N2)n1 (stereo not drawn) | 4.74% (inactive)
CC(=O)O[C@H]1CC[C@]2(C)[C@H]3CC[C@]4(C)Oc5oc(C)cc(=O)c5C[C@H]4[C@]3(C)CC[C@H]2C1(C)C | 2.98% [at 57.7 µM] (inactive)
C=C1CC2OC(=O)C(=C)C2C(O)/C=C(\C)CCC1O (stereo not drawn) | 0.762% (inactive)
C[C@]12CC[C@@H]3c4ccc(O)c(O)c4CC[C@H]3[C@@H]1CCC2=O | -10.1% (inactive)

SMILES | activity change, negative = inhibition
CC(C)(O)c1ccn2c(-c3ccc(F)c(-c4ccc(F)cc4C#N)c3)cnc2c1F | 2.09% (inactive)
COc1ccc(CCO[C@@H]2O[C@H](CO[C@H]3OC[C@](O)(CO)[C@H]3O)[C@@H](OC(=O)/C=C/c3ccc(O)c(O)c3)[C@H](O[C@@H]3O[C@@H](C)[C@H](O)[C@@H](O)[C@H]3O)[C@H]2O)cc1OC | 1.27% [at 30.2 µM] (inactive)
CC(=O)OC1CC(O)(C(C)C)C2C(OC(=O)c3ccc(O)cc3)C=C(C)C(=O)CC12C (stereo not drawn) | 0.284% [at 57.7 µM] (inactive)
Cc1ccc(NC(=O)c2ccc(CN3CCNCC3)cc2)cc1Nc1nccc(-c2cccnc2)n1 | -6.06% (inactive)
C=CC(=O)N1CCC[C@@H](n2nc(-c3cccc(C(=O)Nc4ccc(C(C)C)c(C)c4)c3)c3c(N)ncnc32)C1 | -0.546% (inactive)
Cc1cc(C(C)Nc2ccccc2C(=O)O)c2nc(N3CCOCC3)cc(=O)n2c1 (stereo not drawn) | -4.27% (inactive)
Cc1nc(Nc2cnn(C3CCNCC3)c2)nc2c1N(C)C(=O)c1cc3ccccc3cc1N2C | -5.44% (inactive)
CCC/C=C/C(=O)O[C@H]1CC(C)(C)CC2[C@@]13[C@H](O)C[C@]1(C)[C@@]2(CCC2[C@@]4(C)CC[C@H](O[C@@H]5O[C@H](C(=O)O)[C@@H](O)[C@H](O[C@@H]6O[C@H](CO)[C@H](O)[C@H](O)[C@H]6O[C@@H]6O[C@@H](C)[C@H](O)[C@@H](O)[C@H]6O[C@@H]6OC[C@](O)(CO)[C@H]6O)[C@H]5O[C@@H]5O[C@H](CO)[C@H](O)[C@H](O)[C@H]5O)C(C)(C)C4CC[C@]21C)O[C@H]3O (stereo partly drawn) | 4.06% [at 12.4 µM] (inactive)
CC(C)(O)C1CC(=O)C2(C)C(CCC3(C)C(c4ccoc4)OC(=O)C4OC432)C12CCC(=O)OC2 (stereo not drawn) | -12.8% [at 57.7 µM] (inactive)
Cn1c(=O)c(F)c(Nc2ccc(I)cc2F)c2c(=O)n(CC(O)CO)cnc21 (stereo not drawn) | 0.883% (inactive)
Cc1ccc(CNc2ncnc3ccc(-c4ccc(CO)o4)cc23)o1 | -1.87% (inactive)
Nc1ncnc2c1c(-c1ccc(Oc3ccccc3)cc1)nn2[C@@H]1CCCNC1 | 1.83% (inactive)
S=C(c1ccc(-c2ccc(Cl)c(Cl)c2)o1)N1CCCCC1 | -2.09% (inactive)
C=C1C(=O)OC2/C=C(\C)CC3C=C(CC/C=C(\C)CCC12)C(=O)O3 (stereo not drawn) | 4.28% [at 57.7 µM] (inactive)
CC1(C)CCC2(C(=O)OC3OC(COC4OC(CO)C(O)C(O)C4O)C(O)C(O)C3O)CCC3(C)C(=CCC4C5(C)CCC(OC6OCC(O)C(O)C6O)C(C)(C)C5CCC43C)C2C1O (stereo not drawn) | 2.9% [at 30.2 µM] (inactive)
O=C(Nc1cccc([N+](=O)[O-])c1)c1cccc(S(=O)(=O)N2CCCCCC2)c1 | -2.76% (inactive)
